From PubChem BioAssay (NCATS) come the findings set out here.

The structures appear in SMILES notation. Values without a mark were called inactive. Results filed as inconclusive are left out. Activity calls are given as the source filed them. The call rests on the fitted dose curve; in most records, active means well fitted curve in the direction sought with a large enough effect; inconclusive means small, poorly fitted or top-dose-only effect, or another doubt; inactive means no such curve, though single readings can be large; an effect the other way counts as inactive or inconclusive.

Experiment [1] concerns Zika virus NS2B-NS3 protease (linked construct). The experiment is described as follows: Primary screen NINDS Rhodamine qHTS for Zika virus inhibitors (AID 1347160). Further: on the % scale 0 is the no-effect control and ±100 the full control effect; nearly all actives have a fitted effect of over 55% in size. In short, it runs like this:
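Kinetic fluorescence (Ex 480 nm, Em 540 nm) over 15 min with 1.5 microM Rhodamine110 peptide and 25 nM linked protease.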

Experiment [2] has as its target Calcium and integrin-binding protein 1 (Homo sapiens) (UniProt Q99828). The experiment is described as follows: Primary qHTS for Identification of Calcium Integrin Binding Protein 1 (CIB1) Competitor (AID 1508620).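 Further: GST tagged CIB1 binding a fluorescein labelled alphaIIb integrin peptide tracer; top concentration of the series differs between compounds; on the % scale 0 is the no-effect control and ±100 the full control effect.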 In a few lines: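 CIB1-GST (1 uM final) and compound incubated 15 min at room temperature before adding FITC-alphaIIb peptide tracer (100 nM final). Competition for binding read by fluorescence polarization (ex 480, em 540) after another 15 min at room temperature.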
On the technique in general: In qHTS, concentration-response curves come from the screen itself.

In experiment [3] the target is Glutathione peroxidase 1 (Homo sapiens) (UniProt P07203). The experiment is described as follows: Primary qHTS Assay for Inhibitors of Recombinant Selenoprotein Glutathione Peroxidase 1 (GPX1) (AID 1845191). Further: nearly all actives have a fitted effect of over 65% in size. In short, it runs like this:
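10 nM GPX1 + cpd, 30 min RT; start w/ 1 mM GSH, 0.5 mM cumene hydroperoxide, 0.5 mM NADPH, 100 nM GR, 0.01% BSA; buffer 50 mM Tris-HCl pH 7.5, 2 mM EDTA, 150 mM NaCl; Fl 340/450, 0 & 15 min.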

Experiment [4] has as its target Phospholipid hydroperoxide glutathione peroxidase GPX4 (Homo sapiens) (UniProt P36969). The experiment is described as follows: Primary qHTS Assay for Inhibitors of Recombinant Selenoprotein Glutathione Peroxidase 4 (GPX4) (AID 1845192). Further: on the % scale 0 is the no-effect control and ±100 the full control effect; nearly all actives have a fitted effect of over 65% in size. In short, it runs like this:
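NADPH consumption, followed by fluorescence at 340/450 nm between 0 and 15 min, reports GPX4 activity via coupled glutathione reductase (100 nM). Enzyme 200 nM was pre-exposed to compound 30 min; 0.5 mM cumene hydroperoxide and 1 mM GSH served as substrates.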

Experiment [5] concerns the target Luciferin 4-monooxygenase (Photinus pyralis) (UniProt P08659). The experiment is described as follows: Primary firefly luciferase (FLuc) qHTS assay for identification of artifact compounds. (AID 1845220). Further: nearly all actives have a fitted effect of over 60% in size. The note with it: outcome: dose series up to 54.1 µM unless noted. In a few lines: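 Compounds sat 15 min at room temperature with 10 uM luciferin and 10 uM ATP (pH 7.6 Tris acetate). Firefly luciferase (10 nM final) was then added, and luminescence was read 5 min later. Data normalized to no-enzyme and DMSO controls were Hill-fitted.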

Experiment [6] deals with Nanoluciferase (engineered Oplophorus gracilirostris luciferase). The experiment is described as follows: Primary Nanoluciferase (NLuc) qHTS assay for identification of artifact compounds. (AID 1845222).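 Further: 0% = DMSO and -100% = no enzyme.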 In short, it runs like this:
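Luminescence from secreted NLuc (filtered, 1:55-diluted S16 cell medium) read 5 min after Nano-Glo substrate; compounds preincubated 15 min, RT. Hill fits of inhibition normalized to DMSO and no-enzyme.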

The next experiment concerns CRL-7250. The experiment is described as follows: Cytotoxic Profiling of Annotated Libraries Using Quantitative High-Throughput Screening (AID 1296008). Further: nearly all actives have a fitted effect of over 60% in size. Further: potency means the concentration at half of the fitted maximal effect. On max response: on the % scale 0 is the no-effect control and ±100 the full control effect. The note with it: Five cell lines viability, CellTiter-Glo ATP luminescence, 48-72 h; max response: active compounds read low. In a few lines:
(§1)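 Cytotoxicity was measured as CellTiter-Glo ATP luminescence, read after 10 min at room temperature. Compound treatment of the cells lasted 48 or 72 hr at 37 degrees Celsius in a qHTS format.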
(In general: In ATP-based viability assays light output follows the ATP content of the culture.)

The next experiment concerns HEK293. The experiment is described as above. The note with it: Five cell lines viability, CellTiter-Glo ATP luminescence, 48-72 h; max response: active compounds read low. In a few lines: as §1
Another experiment deals with HaCat. The experiment is described as above. To be noted: Five cell lines viability, CellTiter-Glo ATP luminescence, 48-72 h; max response: active compounds read low. In a few lines: as §1
The subject of another experiment is NIH3T3. The description is as above. To be noted: Five cell lines viability, CellTiter-Glo ATP luminescence, 48-72 h; max response: active compounds read low. In a few lines:
as §1

A further experiment has as its system C33A. The experiment is described as follows: Primary qHTS to identify gynecologic anti-cancer compounds using libraries of approved drugs and bioactive compounds (AID 1345084). Further: on the % scale 0 is the no-effect control and ±100 the full control effect; nearly all actives have a fitted effect of over 55% in size. To be noted: Gynecologic cancer cell panel viability, ATPlite luminescence, 48 h; series mostly up to 57.5 µM. In short, it runs like this: (§2)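 Luminescence from the ATPlite ATP-monitoring reagent indicates viable cell number; lower signal means cytotoxicity. Cells received compound 16 h after seeding and were exposed for 48 h across five concentrations.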

The test system of another experiment is CASKI. Described as above. To be noted: Gynecologic cancer cell panel viability, ATPlite luminescence, 48 h; series mostly up to 57.5 µM. In short, it runs like this: as §2
The next experiment relates to Es-2. Described as above. To be noted: Gynecologic cancer cell panel viability, ATPlite luminescence, 48 h; series mostly up to 57.5 µM. In short, it runs like this:
as §2

For a further experiment, the system named is Hek293T. Described as above. To be noted: Gynecologic cancer cell panel viability, ATPlite luminescence, 48 h, control line for the selectivity index; series mostly up to 57.5 µM. In a few lines:
as §2

The subject of another experiment is JEG-3. The description is as above. The note with it: Gynecologic cancer cell panel viability, ATPlite luminescence, 48 h; series mostly up to 57.5 µM. In short, it runs like this: as §2
In the next experiment the test system is OV90. The description is as above. To be noted: Gynecologic cancer cell panel viability, ATPlite luminescence, 48 h; series mostly up to 57.5 µM. In a few lines: as §2
The test system of another experiment is PA-1. The description is as above. The note with it: Gynecologic cancer cell panel viability, ATPlite luminescence, 48 h; series mostly up to 57.5 µM. In short, it runs like this:
as §2

The subject of another experiment is Tov-21-G. The description is as above. The note with it: Gynecologic cancer cell panel viability, ATPlite luminescence, 48 h; series mostly up to 57.5 µM. In a few lines:
as §2

For a further experiment, the system named is Tov112D. The description is as above. The note with it: Gynecologic cancer cell panel viability, ATPlite luminescence, 48 h; series mostly up to 57.5 µM. In short, it runs like this:
as §2

Experiment [7] is described as follows: Primary qHTS for inhibitors of nuclear receptor binding SET domain protein 2 (NSD2) in an isogenic RCH-ACV NSD2 p.E1099K mutant (9B) (AID 1645876). Further: on the % scale 0 is the no-effect control and ±100 the full control effect; nearly all actives have a fitted effect of over 70% in size.

Chain of Glutathione peroxidase 1 (Homo sapiens) (P07203 whole entry, looked up): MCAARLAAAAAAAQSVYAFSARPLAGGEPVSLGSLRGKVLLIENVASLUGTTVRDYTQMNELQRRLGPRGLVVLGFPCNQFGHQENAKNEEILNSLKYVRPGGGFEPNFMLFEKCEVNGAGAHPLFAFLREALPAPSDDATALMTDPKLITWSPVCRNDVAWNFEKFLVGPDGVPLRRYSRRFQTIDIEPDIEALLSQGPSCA
Chain of Calcium and integrin-binding protein 1 (Homo sapiens) (Q99828 whole entry, looked up): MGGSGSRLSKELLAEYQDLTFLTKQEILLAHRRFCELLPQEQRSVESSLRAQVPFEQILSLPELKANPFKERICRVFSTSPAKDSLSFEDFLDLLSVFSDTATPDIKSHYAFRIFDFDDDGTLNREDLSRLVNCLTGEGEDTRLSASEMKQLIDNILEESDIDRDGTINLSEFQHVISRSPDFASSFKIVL
Chain of Phospholipid hydroperoxide glutathione peroxidase GPX4 (Homo sapiens) (P36969 whole entry, looked up): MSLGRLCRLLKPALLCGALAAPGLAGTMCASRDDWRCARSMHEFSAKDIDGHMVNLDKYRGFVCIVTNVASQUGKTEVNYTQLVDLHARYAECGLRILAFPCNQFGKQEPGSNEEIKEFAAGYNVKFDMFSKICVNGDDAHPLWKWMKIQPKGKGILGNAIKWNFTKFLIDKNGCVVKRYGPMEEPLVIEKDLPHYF

Turning to `CC(=O)O[C@H]1CC[C@H]2[C@@H]3CC[C@H]4CC(=O)C=C(C)[C@]4(C)[C@H]3CC[C@]12C`, the Potency entry (in experiment [1]; in experiment [2]; in [3]; in experiment [4]; in experiment [6]; in the experiment on C33A) was “inactive” throughout. In addition, the Potency result with CASKI, with Es-2, with Hek293T, with JEG-3, with OV90 and in the experiment with PA-1 was “inactive” in each case. Moreover, the Potency result with Tov-21-G and in the experiment on Tov112D was “inactive” in each case. Moreover, the result (in [5]; in the experiment with HaCat) was inactive. Further, the results for the max response with CRL-7250 and with NIH3T3 were -4.94% and -1.67%, respectively. In addition, in the experiment with HEK293, the Potency is 23.1 µM (active).

`N#Cc1ccc([C@H]2CCCC[C@H]2O)cc1C(F)(F)F`: the Potency result in [1], in experiment [2], in [7], in [3], in [4] and in [6] was “inactive” throughout. Moreover, the Potency result in the experiment with C33A, with CASKI, in the experiment on Es-2, with Hek293T, in the experiment on JEG-3 and in the experiment on OV90 was “inactive” each time. Besides, the Potency entry in the experiment with PA-1, with Tov-21-G and with Tov112D was “inactive” in each case. The call in [5] was inactive. Besides, the max response is 1.6% in the experiment with CRL-7250, -11% with HEK293, -7.91% in the experiment with HaCat and -1.88% with NIH3T3.

Turning to `CC1=CC2/C=C(\C)CCCC(O)/C=C/C(=O)OC23C(=O)NC(CC(C)C)C3C1C` (stereo unspecified), the Potency result in experiment [1], in experiment [2], in [7], in experiment [3], in [4] and in experiment [6] was “inactive” throughout. Besides, the Potency entry in the experiment on C33A, in the experiment on Es-2, in the experiment on Hek293T, in the experiment with JEG-3, in the experiment with OV90 and with PA-1 was “inactive” throughout. For the same molecule, the Potency result in the experiment with Tov-21-G and in the experiment with Tov112D was “inactive” throughout. For the same molecule, the molecule was classed as inactive (in experiment [5]; in the experiment on CRL-7250). Also, the max response in the experiment with HEK293 was -0.114%; in the experiment on HaCat it was -3.87%; with NIH3T3, 1.49%.

For `COC(=O)C1=COC(C)C2CN3CCC4(C(=O)Nc5ccccc54)C3CC12` (stereo unspecified), the Potency entry in experiment [1], in [2], in [7], in experiment [3], in experiment [4] and in [6] was “inactive” in each case. In addition, the Potency result in the experiment with C33A, with CASKI, in the experiment on Es-2, in the experiment with Hek293T, in the experiment with JEG-3 and in the experiment on OV90 was “inactive” each time. Moreover, the Potency result in the experiment with PA-1, with Tov-21-G and in the experiment on Tov112D was “inactive” in each case. For the same molecule, the molecule was classed as inactive in experiment [5]. The max response in the experiment on CRL-7250 is -2.61%; in the experiment with HEK293 it was -24%; with HaCat, 2.66%; with NIH3T3 it was -11.4%.

As to `COC1C=CC23c4cc5c(cc4COC2(O)CN(C)C3C1)OCO5` (stereo unspecified), the Potency entry in [1], in [2], in [7], in experiment [3], in [4] and in [6] was “inactive” throughout. The Potency result with C33A, in the experiment with CASKI, with Es-2, with Hek293T, in the experiment on JEG-3 and in the experiment with OV90 was “inactive” in each case. Besides, the Potency result in the experiment with Tov-21-G and in the experiment on Tov112D was “inactive” in each case. For the same molecule, the molecule was classed as inactive (in experiment [5]; in the experiment with HaCat). Further, the max response in the experiment with CRL-7250 was -6.96%; in the experiment on HEK293 it was -0.372%; in the experiment on NIH3T3 it was -0.709%.

In the case of `CN1C2CCC1CC(OC(=O)N1Cc3ccccc3NC1=O)C2` (stereo unspecified), the Potency entry (in experiment [1]; in experiment [2]; in experiment [7]; in experiment [4]; in experiment [6]; in the experiment on C33A) was “inactive” throughout. The Potency result in the experiment with CASKI, in the experiment on Es-2, with Hek293T, with JEG-3, in the experiment on OV90 and in the experiment with PA-1 was “inactive” in each case. Also, the Potency result in the experiment on Tov-21-G and in the experiment on Tov112D was “inactive” in each case. The molecule was classed as inactive (in experiment [5]; with CRL-7250). Besides, the results for the max response with HEK293, with HaCat and in the experiment on NIH3T3 were 0.771%, 2.89% and -1.26%, respectively.
